Screening results (PubChem)
CFTR F508del cor: correctors of CFTR F508del function in bronchial epithelial cells; activity (quench increase), % at 7.58 µM; CFBE cells, YFP halide quenching; stimulated with forskolin plus potentiator P3; % fluorescence drop versus neutral controls; 0.36% of 350,000 active;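 active = mean added fluorescence quench of at least 8% versus neutral control, with both replicates also reaching 8%; inconclusive = only one of the mean or replicate conditions met; inactive = mean below 8% and not both replicates reaching 8%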;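 note: cells transiently co-express mutant CFTR-F508del with the halide-sensitive YFP; corrector assay measuring rescue of mutant channel to the surface after 24 h compound exposure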
Wnt bcat act: Wnt/beta-catenin pathway activation. Wnt/beta-catenin reporter cell assay, activator, plate reader. 1.2% of 300,000 active. activation, % at 9.35 µM; in the data active = activation above about 30%, passing the limit was not always enough; inconclusive = no clear call, values can overlap the other calls;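 note: 0% = neutral control wells and 100% = positive control wells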
MITF TRPM1 HTS: activators of MITF-driven TRPM1 promoter activity in SK-MEL-5 cells | activation, % at 12.5 µM | 0.75% of 300,000 active | SK-MEL-5 TRPM1-promoter luciferase, 24 h; % of positive control, neutral wells = 0 | AID 588334;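 active = mean activation of at least 80% with every replicate also reaching 80%; inconclusive = mean reaches 80% but some replicate falls short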;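 note: 0% = neutral control wells and 100% = parthenolide positive control wells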
INS-1E GSIS act: primary screen for activators of insulin secretion dependent on glucose, INS-1E cells, GLuc reporter luminescence. INS-1E GLuc reporter insulin secretion, 2-3 h. AID 743287. activation, % at 16.6 µM. 0.61% of 370,000 active;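 active = lowest replicate activation of at least 40%, so every replicate reaches that level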;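 note: 0% = median of neutral control wells and 100% = median of IBMX positive control wells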
Env fusion inh: blocks HIV Env-driven cell-cell fusion. HeLa-JRFL Env/CEM21 cell fusion, luciferase. inhibition, % at 12.3 µM. 1.1% of 360,000 active;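 active = mean replicate inhibition score of at least 50 and every replicate individually at or above 50; inconclusive = only one of the two criteria met; inactive = mean below 50 and not all replicates reaching 50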;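 note: 0% = plate neutral controls and 100% = maraviroc near 300 nM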
Active calls of the source: *; ? = inconclusive; / = not tested or not shown; [ ] = another dose, or the depositor's remark. Sampled rows, rich in hits. Any-hit rate of the full collection: about 2.7%.

SMILES	CFTR F508del cor	Wnt bcat act	MITF TRPM1 HTS	INS-1E GSIS act	Env fusion inh
CCN1c2ccccc2-c2nc3ccccc3n2C1c1ccco1 (stereo not drawn)	/	0	/	/	55*
O=C(C[C@@H]1CC[C@H](NC(=O)c2ccccc2)[C@H](CO)O1)NCc1ccncn1	-2	/	/	2	1[16.7 µM]
CCCNC(=O)C[C@@H]1CC[C@H]2[C@H](COc3ccc(NC(=O)c4cccs4)cc3C(=O)N2C)O1	3	/	/	4	/
C[C@H]1CN(C)C(=O)Cc2cc(NS(C)(=O)=O)ccc2O[C@H]1CN(C)S(C)(=O)=O	/	/	/	8	/
O=C(Nc1ccccc1O)c1ccc(NC(=O)C2CC2)cc1	-8	68*	49	1	-44
Cc1ccc(-c2ccc3c(c2)O[C@H](CN(C)C(=O)CN(C)C)[C@H](C)CN([C@@H](C)CO)S3(=O)=O)cc1	2	/	/	0	-4[16.7 µM]
Cc1ccc(NC(=O)C2=C(c3ccccc3)S(=O)(=O)CCS2(=O)=O)cc1	-2	27	-94	155*	-40
C[C@H]1CN([C@@H](C)CO)C(=O)Cc2cc(NC(=O)C3CCCCC3)ccc2O[C@H]1CN(C)C(=O)Nc1ccccc1	1	/	/	-3	5[16.7 µM]
CC(C)(C)c1csc(NC(=O)Cc2cccs2)n1	9.7*	-2	15	-10	-3
C/C(=N\OC(=O)c1ccc(F)cc1)c1sc(-c2ccc(Cl)cc2)nc1C	-3	51*	72	35	-125
CC(C)c1ccc(NC(=O)c2cc(Br)ccc2Br)cc1	-2	-1	29	-14	4
C[C@@H]1CCCCO[C@H](CN(C)C(=O)CCC(F)(F)F)[C@H](C)CN([C@@H](C)CO)C(=O)c2cc(NS(C)(=O)=O)ccc2O1	-1	/	/	0	15[16.7 µM]
C[C@H](NC(=O)C[C@@H]1CC[C@@H](NC(=O)Cc2ccccn2)[C@H](CO)O1)c1ccccc1	3	/	/	9	-17[16.7 µM]
O=C(Nc1ccccc1O)c1csc2c1CCCC2	1	38*	49	-23	?
Clc1ccc(-c2nc(Cc3ccccc3)no2)cc1	/	/	106*	1	/
COc1ccc(CCN=C(N)C(C)c2ccccc2)cc1OC (stereo not drawn)	0	0	-7	2	23
CCN(CC)CC(C)(C)C(=O)/C=C/c1ccc(/C=C/C(=O)C(C)(C)CN(CC)CC)cc1	-7	-6	-93	5	55*
C/C(=N/O)c1no[n+]([O-])c1/C(C)=N\O	4	38*	/	16	2
O=c1c2ccccc2sc2ccccc12	2	14	36	-1	-34
COc1ccc(-c2cc(C(=O)NC(C)C)no2)cc1	/	/	105*	-1	-109
CC12C(=O)N(c3nccs3)C(=O)C1(C)C1CCC2O1 (stereo not drawn)	0	-6	/	-15	/
O=C(c1ccc(N2CCOCC2)cc1)c1cccs1	/	42*	/	/	-206
CSc1ccccc1NC(=O)CN1CCN(c2ccccn2)CC1	-3	-1	-5	7	9
CN(Cc1cccs1)C(=O)c1ccc(S(=O)(=O)N2CCCCC2)cc1	-3	-3	0	-4	-84
O=C(O)CC1=C(Nc2ccccc2)C(=O)N(c2ccccc2)C1c1ccc(Br)cc1 (stereo not drawn)	1	36*	16	5	10
SMILES	CFTR F508del cor	Wnt bcat act	MITF TRPM1 HTS	INS-1E GSIS act	Env fusion inh
COc1ccc(CCC(=O)OCC(=O)Nc2ccc3[nH]c(=O)[nH]c3c2)cc1	1	0	5	45*	3
Cc1cccc(OCCC(=O)Nc2ccc(C)c(S(=O)(=O)N3CCOCC3)c2)c1	1	-3	-4	-35	/
C[C@@H]1CCCCO[C@H](CN(C)Cc2ccc(C(F)(F)F)cc2)[C@H](C)CN([C@H](C)CO)C(=O)c2cc(NS(=O)(=O)c3cccs3)ccc2O1	0	/	/	-20	60*[16.7 µM]
O=C1NN=C2CCCCCCCCCCC12 (stereo not drawn)	-4	-4	/	/	58*
CN(C)c1ccc(C=c2c3cc(O)ccc3n3c2cc(-c2ccccc2)[n+]3C)cc1	3	-5	-90	-55	64*
CCCCCNC(=O)C(c1ccncc1)n1c(=O)c(-c2cc3ccccc3[nH]2)nc2ccccc21 (stereo not drawn)	0	-3	/	-37	75*
CCCCOP(=O)(c1ccc(N(C)C)cc1)C(O)c1c(Cl)cccc1Cl (stereo not drawn)	3	1	8	-8	59*
O=C(C[C@@H]1CC[C@H]2[C@@H](COC[C@@H](O)CN2C(=O)Nc2cccc(Cl)c2)O1)N1CCCCC1	4	/	/	-20	9[16.7 µM]
Cc1ccc(NCc2cccc(B(O)O)c2)cc1	0	8	1	43*	25
COC(=O)[C@@]1(C)[C@H]2C(=O)N(Cc3ccccc3)C(=O)[C@H]2[C@H]2CN=C(SCc3ccc(C#N)cc3)N21	0	-1	3	-5	75*
CO[C@H]1CN(C)C(=O)c2ccc(NS(=O)(=O)c3ccc(Cl)cc3)cc2OC[C@@H](C)N(C)C[C@H]1C	-2	/	/	-5	1[16.7 µM]
CCn1cc(S(=O)(=O)NCCc2ccc(OC)c(OC)c2)cn1	-6	1	-11	48*	-22
C[C@@H]1CN([C@H](C)CO)S(=O)(=O)c2ccc(C#Cc3ccccn3)cc2O[C@H]1CN(C)Cc1ccccc1	1	/	/	-19	3[16.7 µM]
COc1cccc(C(=O)Nc2cccc(C(C)=O)c2)c1	-5	1	50	/	/
c1ccc(CNn2nnc3ccccc32)cc1	-2	0	/	8	-26
COc1cc(OC)c2c3c(c(C4CCCCC4)nc2c1)CCCC3	-4	-4	-25	0	-17
NNc1nc(-c2ccccc2)c2cc(Cl)ccc2n1	-1	-4	-14	36	-20
COc1ccc2c(=O)c(-c3ccc(OC)c(OC)c3)coc2c1	0	1	95*	/	/
CC(C)OC(=O)c1ccc(NC(=O)c2ccco2)cc1	/	19	110*	/	/
Clc1cc(Cl)cc(Nc2ncnc(-n3cccc3)n2)c1	2	1	/	11	-3
N#C/C(=C/c1ccc(N2CCOCC2)o1)c1ccc(Cl)cc1	/	-14	106*	/	-259
Cc1c(CC(=O)N[C@@H](C)C(=O)O)c(=O)oc2cc3c(cc12)CCC(C)(C)O3	2	2	5	24	9
C[C@]12C(=O)N(c3ccccc3)C(=O)N1[C@@H]1c3ccccc3OC[C@@H]1[C@H]2c1ccccc1	0	-4	-3	6	-7
O=c1cc(-c2ccncc2)oc2c1ccc1ccccc12	5	4	/	47*	-7
CO[C@H]1CN(C)C(=O)c2ccc(NC(=O)C3CC3)cc2OC[C@H](C)N(Cc2cc(F)ccc2F)C[C@@H]1C	-1	/	/	-22	81*[16.7 µM]
Cc1cc(C(=O)COC(=O)c2ccc(O)cc2)c(C)n1CC1CCCO1 (stereo not drawn)	-1	1	23	3	-3
